Measurements taken from PubChem BioAssay (NCI).
About 83,000 compounds went through this panel and 20% of them were active in at least one assay; those are over-represented in the sample as a whole.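 The test compound was applied at a single concentration to cells in 96-well plates for 48 hours, and percent growth was recorded.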 Unmarked numbers belong to inactive results. Active and inactive are the calls of the source. The calls were made as follows: active = growth percent below 10; inactive = the rest.

The molecules below were run on MDA-MB-468 breast (assay: NCI-60 one-dose screen, 48 h (100 = growth as untreated, 0 = no growth, -100 = all killed)). Details: 10 µM unless noted.
In the case of `O=C1Nc2ccc3c(c2/C1=C\c1cc2c(cc1Br)OCO2)OCO3`, the growth is reported as -11.9% (active). With `CC[C@H](CC[C@@H](C)[C@H]1CC[C@H]2[C@@H]3CC=C4C[C@@H](OCCc5nn[nH]n5)CC[C@]4(C)[C@H]3CC[C@]12C)C(C)C` the growth was 118%. `COc1cc(-c2csc(NC(=O)c3ccc(N4CCOCC4)c(C(F)(F)F)c3)n2)cc(OC)c1OC` was tested, and the growth was 27.2%. `Brc1ccc2c(c1)c(-c1nc(-c3c[nH]c4ncccc34)cs1)cn2CCCN1CCCCC1` was tested, and the growth was -15% (active). `COC(=O)[C@@]1(C)CC[C@]2(C)CC[C@]3(C)C(=CC(=O)[C@@H]4[C@@]5(C)Cc6c(n(CC#CCN7CCN(C)CC7)c7ccccc67)C(C)(C)[C@@H]5CC[C@]43C)[C@@H]2C1` gave a growth of 69.1%. With `Nc1c2c(nc3ccc(Cl)cc13)CC(c1ccccc1)CC2=O` (stereo not given) the growth was -5.35% (active). `Oc1ccc(N=Nc2ccc(Br)cc2)c(O)c1` was tested, and the growth was 15.4%. `O=C(CN1CCN(c2cc(=O)n(-c3ccccc3)c3ccccc23)CC1)Nc1ccc([N+](=O)[O-])cc1` gave a growth of 62.1%. In the case of `C=CCn1c(SCC(=O)Nc2ccc(C(=O)/C=C/c3cc(OC)c(OC)c(OC)c3)cc2)nnc1-c1ccccc1`, the growth is reported as 82%. In the case of `Cc1nc(Nc2cn[nH]c2C(=O)Nc2ccc(CN3CCN(C)CC3)cc2)c2ccsc2n1`, the growth is reported as 104%. In the case of `CSc1nc(Nc2cccc(NC(=O)CCl)c2)c(C#N)c(-c2cccc([N+](=O)[O-])c2)n1`, the growth is reported as -10.8% (active). `NS(=O)(=O)Oc1ccc(-c2sc3cc(O)ccc3c2C(=O)c2ccc(OCCN3CCCCC3)cc2)cc1` was tested, and the growth was 95.1%. For `COc1ccc([C@@H]2c3[nH]c4ccccc4c3CC3C(=O)N(C4CCN(Cc5c(F)cccc5F)CC4)CC(=O)N32)c(OC)c1` (stereo not given in full), the growth was 40.6% [5.26 µM]. For `COc1ccc2c(c1)C(Br)=C(CCO)C2c1ccccc1` (stereo not given), the growth was -40.2% (active). `COC(=O)c1nc(-c2ccccc2)oc1S(=O)(=O)N1CCN(c2cccc(Cl)c2)CC1` was tested, and the growth was 46.6%. For `COc1ccc(/C=C/C(C)=N/OCC(=O)O)cc1`, the growth was 95.6%. With `COc1ccc(OC)c(-c2c(C#N)c(-c3ccc(Cl)cc3)nc3c2c(-c2ccccc2)nn3-c2ccccc2)c1` the growth was 103%. Work on `COC(=O)c1nc(-c2ccccc2)oc1S(=O)(=O)NCC(c1ccc(Cl)cc1)N1CCCCC1` (stereo not given) yielded a growth of 37%. In the case of `NC(=S)CN1CCOCC1`, the growth is reported as 104%. `CCCN(CCC)C(=O)[C@H](CC)[C@@H]1CC[C@@H](C)[C@@H]([C@H](C)[C@@H](O)[C@@H](C)C(=O)[C@H](CC)C2O[C@]3(C=C[C@@H](O)[C@]4(CC[C@@](C)([C@H]5CC[C@](O)(CC)[C@H](C)O5)O4)O3)[C@H](C)C[C@@H]2C)O1` (stereo not given in full) was tested, and the growth was -24.6% (active). In the case of `COc1ccc2c(OCc3nnc4ccc(-c5ccccc5)nn34)ccnc2c1`, the growth is reported as 97.2% [2.5 µM]. `CC(C)CCC[C@@H](C)[C@H]1CCC2C3=CCn4c(=O)ccc(=O)n4C3CC[C@@]21C` (stereo not given in full) was tested, and the growth was -49% (active). With `COc1ccc(CNc2nccnn2)cc1` the growth was 88%. `Cc1[nH]n(C(=O)c2ccncc2)c(=O)c1N=Nc1ccc(F)c(Cl)c1` was tested, and the growth was 110%. `COc1ccc2nc3cc(Cl)ccc3c(NCCCNC(C)=O)c2c1` was tested, and the growth was 39.5%. With `O=C1C=CC(n2cc(F)c(=O)[nH]c2=O)O1` (stereo not given) the growth was 85.3%. `O=C(Nc1ccc(C(=O)/C=C/c2ccc(N3CCOCC3)cc2)cc1)Nc1ccc([N+](=O)[O-])cc1` showed a growth of 91%. `Nc1n[nH]c2cc(F)c([C@@H]3Nc4ccc5[nH]ncc5c4[C@H]4C5CCC(C5)[C@@H]34)cc12` (stereo not given in full) was tested, and the growth was -11.7% (active). In the case of `CC1(C)CC[C@]2(CO)CC[C@]3(C)C(=CC[C@@H]4[C@@]5(C)CC[C@H](NCO)C(C)(C)[C@@H]5CC[C@]43C)[C@@H]2C1`, the growth is reported as -70.1% (active). In the case of `CCOC(=O)CC[C@H](NC(=O)c1ccc(NC)c2ccccc12)C(=O)OCC`, the growth is reported as 95.1%. In the case of `Cc1cc(NCCCNc2ccnc3cc(Cl)ccc23)nc(Nc2ccc(C(=O)N3CCCCC3)cc2)n1`, the growth is reported as -19% (active). In the case of `Cc1nc(N)sc1C(=O)NCCO`, the growth is reported as 96.8%. `Cc1ccc(NC(=O)c2ccc(CN3CC[C@H](N(C)C)C3)c(C(F)(F)F)c2)cc1Nc1nccc(-c2cncnc2)n1` was tested, and the growth was -36.5% (active). `COc1ccc(-c2nc(Nc3ccc(-c4nc5ccccc5[nH]4)cc3)nc(N3CCOCC3)n2)cc1` was tested, and the growth was -1.23% (active). In the case of `O=C(c1ccc(OCCN2CCCCC2)cc1)c1c(-c2ccc(O)cc2)sc2cc(O)ccc12`, the growth is reported as 57.7%. `CN1CCN(CCCOc2ccc3nc(Nc4ccc(F)c(F)c4)ccc3c2)CC1` was tested, and the growth was 9.52% (active). For `COc1ccc2nc3cc(Cl)ccc3c(NCCCNCCC(C)O)c2c1` (stereo not given), the growth was -54% (active). `C[C@@H](C(=O)O)c1ccc2c3cc(Cl)ccc3n(Cc3cc(=O)oc4ccc(Cl)cc34)c2c1` showed a growth of 113%. `C=CCc1cc(OC)c(OC)c(OC)c1` gave a growth of 91%. In the case of `O=[N+]([O-])c1ccc(C=C2C(Cl)=C(Cl)C(Cl)=C2Cl)cc1`, the growth is reported as 48.3%.
